Holding throughout (assay): NP40-soluble protein abundance relative to vehicle (solubility fold change) (ratio); higher = more soluble protein in presence of ATP
The target in one assay is T1, GBP1 (UniProt P32455).
T1 sequence (whole entry): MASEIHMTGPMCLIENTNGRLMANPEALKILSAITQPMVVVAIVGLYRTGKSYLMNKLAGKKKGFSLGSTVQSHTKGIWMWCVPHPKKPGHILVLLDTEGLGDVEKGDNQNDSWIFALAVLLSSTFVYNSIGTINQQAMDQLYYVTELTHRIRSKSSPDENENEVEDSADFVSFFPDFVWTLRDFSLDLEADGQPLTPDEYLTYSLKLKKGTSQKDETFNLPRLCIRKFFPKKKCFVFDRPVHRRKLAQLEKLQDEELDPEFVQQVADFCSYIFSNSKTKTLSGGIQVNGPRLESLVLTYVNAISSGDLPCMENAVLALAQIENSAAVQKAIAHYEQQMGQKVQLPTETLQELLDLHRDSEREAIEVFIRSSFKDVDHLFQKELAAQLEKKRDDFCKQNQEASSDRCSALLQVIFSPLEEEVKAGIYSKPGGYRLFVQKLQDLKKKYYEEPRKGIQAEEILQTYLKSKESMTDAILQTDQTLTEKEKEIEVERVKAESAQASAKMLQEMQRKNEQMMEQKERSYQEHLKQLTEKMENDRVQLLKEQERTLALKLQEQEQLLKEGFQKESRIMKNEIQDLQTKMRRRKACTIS
The procedure, abridged: (§1)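 Jurkat crude lysate prepared with a Dounce homogeniser was treated at eight concentrations spanning 0.1 to 10 mM, 10 min at room temperature then 3 min at 37 °C. Solubilisation with 0.8% NP40 and benzonase and ultracentrifugation preceded TMT labelling of the supernatant for LC-MS/MS. Fold change against the detergent-processed vehicle was determined per replicate from vsn-normalised intensities, across three independent experiments.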

Another assay addresses T2, NKTR (UniProt P30414).
T2 sequence (whole entry): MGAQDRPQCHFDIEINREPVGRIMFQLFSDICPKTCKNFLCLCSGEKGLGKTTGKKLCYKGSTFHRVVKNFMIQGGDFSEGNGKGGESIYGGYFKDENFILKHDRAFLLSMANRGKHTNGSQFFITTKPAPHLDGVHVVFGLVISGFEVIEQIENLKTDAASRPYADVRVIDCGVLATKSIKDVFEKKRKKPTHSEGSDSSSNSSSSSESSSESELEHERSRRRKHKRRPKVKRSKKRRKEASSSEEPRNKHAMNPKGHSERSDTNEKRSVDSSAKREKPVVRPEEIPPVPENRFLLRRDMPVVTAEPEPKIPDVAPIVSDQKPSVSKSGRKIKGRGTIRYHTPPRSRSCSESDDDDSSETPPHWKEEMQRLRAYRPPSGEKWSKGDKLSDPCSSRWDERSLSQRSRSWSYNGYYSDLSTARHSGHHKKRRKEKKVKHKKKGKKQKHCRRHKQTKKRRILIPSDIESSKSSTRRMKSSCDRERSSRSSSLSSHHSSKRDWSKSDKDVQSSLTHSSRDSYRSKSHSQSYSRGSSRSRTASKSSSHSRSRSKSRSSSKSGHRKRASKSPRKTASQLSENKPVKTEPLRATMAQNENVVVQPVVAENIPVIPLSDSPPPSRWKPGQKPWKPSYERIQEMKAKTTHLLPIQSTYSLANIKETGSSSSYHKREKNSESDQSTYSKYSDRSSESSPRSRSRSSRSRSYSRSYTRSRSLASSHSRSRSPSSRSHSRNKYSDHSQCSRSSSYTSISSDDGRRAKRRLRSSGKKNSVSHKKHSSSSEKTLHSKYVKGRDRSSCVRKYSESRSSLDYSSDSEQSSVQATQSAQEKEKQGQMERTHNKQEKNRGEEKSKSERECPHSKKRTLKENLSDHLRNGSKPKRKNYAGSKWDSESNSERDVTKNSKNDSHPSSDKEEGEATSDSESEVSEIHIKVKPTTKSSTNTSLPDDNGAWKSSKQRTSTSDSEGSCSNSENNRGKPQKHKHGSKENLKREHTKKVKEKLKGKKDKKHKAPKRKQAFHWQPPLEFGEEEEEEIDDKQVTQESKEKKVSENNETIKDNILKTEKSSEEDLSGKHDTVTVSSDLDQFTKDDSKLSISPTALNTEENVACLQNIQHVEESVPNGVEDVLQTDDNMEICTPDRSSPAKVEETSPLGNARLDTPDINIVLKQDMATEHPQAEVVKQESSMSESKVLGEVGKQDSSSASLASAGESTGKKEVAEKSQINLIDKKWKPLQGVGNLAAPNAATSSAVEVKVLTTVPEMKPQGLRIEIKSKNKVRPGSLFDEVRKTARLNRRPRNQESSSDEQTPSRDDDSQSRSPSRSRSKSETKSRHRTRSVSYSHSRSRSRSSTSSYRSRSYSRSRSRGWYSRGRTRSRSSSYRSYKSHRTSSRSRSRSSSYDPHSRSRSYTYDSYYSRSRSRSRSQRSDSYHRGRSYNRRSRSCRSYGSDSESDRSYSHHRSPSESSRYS
In outline:
as §1

The next assay has as its target T3, SEC24C (UniProt P53992).
T3 sequence (whole entry): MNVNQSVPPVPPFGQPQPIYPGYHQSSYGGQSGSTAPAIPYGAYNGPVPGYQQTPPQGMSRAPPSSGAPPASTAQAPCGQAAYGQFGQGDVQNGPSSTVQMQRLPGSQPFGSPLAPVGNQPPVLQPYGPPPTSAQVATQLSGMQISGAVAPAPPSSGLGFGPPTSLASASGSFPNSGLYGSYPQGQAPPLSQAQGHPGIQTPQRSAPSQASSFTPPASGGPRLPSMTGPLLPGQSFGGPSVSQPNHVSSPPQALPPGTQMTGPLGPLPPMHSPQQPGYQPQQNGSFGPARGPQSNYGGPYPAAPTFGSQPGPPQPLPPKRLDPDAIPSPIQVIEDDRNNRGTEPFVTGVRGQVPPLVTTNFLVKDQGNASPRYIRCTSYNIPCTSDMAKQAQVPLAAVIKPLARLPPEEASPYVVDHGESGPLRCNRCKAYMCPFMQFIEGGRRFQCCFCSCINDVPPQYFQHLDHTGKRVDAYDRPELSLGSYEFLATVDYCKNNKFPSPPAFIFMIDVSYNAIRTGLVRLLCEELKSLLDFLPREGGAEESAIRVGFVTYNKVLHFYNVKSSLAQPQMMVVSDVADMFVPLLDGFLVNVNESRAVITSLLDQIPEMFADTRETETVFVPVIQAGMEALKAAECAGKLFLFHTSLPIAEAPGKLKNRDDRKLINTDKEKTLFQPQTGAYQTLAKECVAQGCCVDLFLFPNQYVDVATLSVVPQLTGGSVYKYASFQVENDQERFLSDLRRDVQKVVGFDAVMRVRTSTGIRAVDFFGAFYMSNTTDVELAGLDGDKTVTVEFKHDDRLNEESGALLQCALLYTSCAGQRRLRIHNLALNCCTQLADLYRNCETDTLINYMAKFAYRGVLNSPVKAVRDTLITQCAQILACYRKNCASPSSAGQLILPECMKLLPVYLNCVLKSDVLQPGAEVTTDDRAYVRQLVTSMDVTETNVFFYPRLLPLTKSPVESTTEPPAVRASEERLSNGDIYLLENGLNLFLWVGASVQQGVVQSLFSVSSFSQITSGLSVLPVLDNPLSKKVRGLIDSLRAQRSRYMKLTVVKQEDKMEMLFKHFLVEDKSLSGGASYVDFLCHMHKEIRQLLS
The procedure, abridged:
as §1

The next assay addresses T4, SPAG7 (UniProt O75391).
T4 sequence (whole entry): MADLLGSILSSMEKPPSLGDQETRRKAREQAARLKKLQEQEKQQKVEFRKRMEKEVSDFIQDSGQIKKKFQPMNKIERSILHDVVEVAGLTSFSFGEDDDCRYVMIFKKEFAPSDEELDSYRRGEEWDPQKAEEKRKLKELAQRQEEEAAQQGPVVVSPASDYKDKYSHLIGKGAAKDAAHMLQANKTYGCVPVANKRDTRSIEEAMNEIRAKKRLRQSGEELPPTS
Particulars: concentration: 1mM. In outline: as §1

± gives the standard deviation of the averaged measurements. Of roughly 6,500 targets only a part is listed; those with the largest changes were picked by preference.

Take `Nc1ncnc2c1ncn2[C@@H]1O[C@H](COP(=O)(O)OP(=O)(O)OP(=O)(O)O)[C@@H](O)[C@H]1O` [adenosine triphosphate]: the NP40-soluble protein abundance with GBP1 (concentration: 1mM) came to 0.968 ± 0.053; in the assay with GBP1 (concentration: 2mM), 0.96 ± 0.0051; with GBP1 (concentration: 4mM), 0.945 ± 0.011; with GBP1 (concentration: 6mM) it was 0.979 ± 0.015; with GBP1 (concentration: 8mM), 0.922 ± 0.018; with GBP1 (concentration: 10mM) it was 0.936 ± 0.03. Moreover, the NP40-soluble protein abundance in the assay with NKTR (concentration: 1mM) stood at 1.53 ± 0.25; with NKTR (concentration: 2mM) it was 1.63 ± 0.19; with NKTR (concentration: 4mM), 1.68 ± 0.23; with NKTR (concentration: 6mM), 1.83 ± 0.22; with NKTR (concentration: 8mM) it was 1.75 ± 0.19; with NKTR (concentration: 10mM), 1.75 ± 0.22. Moreover, the NP40-soluble protein abundance is 0.99 ± 0.055 in the assay with SEC24C (concentration: 1mM); 0.987 ± 0.057 with SEC24C (concentration: 2mM); 0.98 ± 0.043 with SEC24C (concentration: 4mM); 0.919 ± 0.095 with SEC24C (concentration: 6mM); 0.981 ± 0.019 with SEC24C (concentration: 8mM); 0.984 ± 0.074 in the assay with SEC24C (concentration: 10mM). Besides, in the assay with SPAG7, the NP40-soluble protein abundance is 0.972 ± 0.053.

The values are drawn from the supplement of paper PMC6411743.
